# Assay results: the supplement of paper PMC11865577
# Counter-ions that a name gives are not always drawn.
# Legend:
# Assay in all cases: normalised indicator fluorescence (fraction of RNA + indicator signal without compound); higher = less displacement of indicator (weaker competition)
# Conditions in all cases: compound concentration: 5 uM, 30 min
# [1] = system: SARS-CoV-2 low-rank motif (SARS-low)
# Outline: (§1)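 Compounds, each at about 5 uM final from 0.25 μL of 1 mM DMSO stock, were tested in 96-well plates for displacement of TO-PRO-1 or TO-PRO-3 from RNA in 20 mM phosphate pH 7.0, 20 mM NaCl, 80 mM KCl. Fluorescence was recorded after 30 min on an Infinite 200 PRO (excitation 485 or 620 nm). Reported values are averages of two independent experiments, calculated as indicator fluorescence minus the buffer-plus-indicator blank, divided by the RNA-plus-indicator signal without compound.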
# hsa-mir-191 loop = system: hsa-mir-191 loop
# Outline: as §1
# hsa-mir-21 loop = system: hsa-mir-21 loop
# Outline: as §1
# hsa-mir-221 loop = system: hsa-mir-221 loop
# Outline: as §1
# hsa-mir-374a loop = system: hsa-mir-374a loop
# Outline: as §1
# hsa-mir-6850 loop = system: hsa-mir-6850 loop
# Outline: as §1
# [2] = indicator: TO-PRO-1 0.1 uM, RNA concentration: 0.1 uM
# [3] = indicator: TO-PRO-3 0.5 uM, RNA concentration: 0.5 uM
compound,measurement,setting,value
O=C1CCc2ccccc2C1 [Beta-Tetralone],normalised indicator fluorescence,[1]; [2],1.19
same,normalised indicator fluorescence,[1]; [3],1.2
C[C@H]1[C@H](C)CC[C@]2(C(=O)O)CC[C@]3(C)C(=CC[C@@H]4[C@@]5(C)C[C@@H](O)[C@H](O)[C@@](C)(CO)[C@@H]5CC[C@]43C)[C@H]12 [Asiatic acid],normalised indicator fluorescence,[1]; [2],1.08
same,normalised indicator fluorescence,[1]; [3],0.985
CN1CCN(c2nc(C3=C(c4c[nH]c5ccccc45)C(=O)NC3=O)c3ccccc3n2)CC1 [Sotrastaurin],normalised indicator fluorescence,[1]; [2],1.4
same,normalised indicator fluorescence,[1]; [3],1.29
COc1c(C)cnc(Cn2cnc3c(Cl)nc(N)nc32)c1C,normalised indicator fluorescence,[1]; [2],1.13
same,normalised indicator fluorescence,[1]; [3],1.17
CC(=O)O[C@H]1C[C@@]2(C)[C@@H](C[C@@H](O)[C@H]3[C@@]4(C)CC[C@@H](O)[C@@H](C)[C@@H]4CC[C@@]32C)/C1=C(\CCC=C(C)C)C(=O)O [Fusidine],normalised indicator fluorescence,[1]; [2],1.26
same,normalised indicator fluorescence,[1]; [3],1.12
O=C(NC(Cc1cc(=O)[nH]c2ccccc12)C(=O)O)c1ccc(Cl)cc1 (configuration not stated) [Rebamipide],normalised indicator fluorescence,[1]; [2],1.3
same,normalised indicator fluorescence,[1]; [3],1.07
O=C1C[C@@H](c2ccc(O)cc2)Oc2cc(O)cc(O)c21 [Naringenin],normalised indicator fluorescence,[1]; [2],1.03
same,normalised indicator fluorescence,[1]; [3],1.12
CC1(C)OC(=O)C=C[C@]2(C)[C@H]3CC[C@@]4(C)[C@H](c5ccoc5)OC(=O)[C@H]5O[C@]54[C@]3(C)C(=O)C[C@@H]12 [Obacunone],normalised indicator fluorescence,[1]; [2],1.14
same,normalised indicator fluorescence,[1]; [3],0.991
CCc1cc(C(N)=S)ccn1 [Ethinamide],normalised indicator fluorescence,[1]; [2],1.15
same,normalised indicator fluorescence,[1]; [3],1.12
O=c1ncn2nc(Sc3ccc(F)cc3F)ccc2c1-c1c(Cl)cccc1Cl [Neflamapimod],normalised indicator fluorescence,[1]; [2],1.2
same,normalised indicator fluorescence,[1]; [3],1.17
C[C@H]1Oc2cc(cnc2N)-c2c(nn(C)c2C#N)CN(C)C(=O)c2ccc(F)cc21 [Lorlatinib],normalised indicator fluorescence,[1]; [2],1.13
same,normalised indicator fluorescence,[1]; [3],1.23
O=C(Nc1ccc2[nH]nc(-c3ccncc3)c2c1)[C@@H]1CCN(CC(=O)N2CCN(c3ccc(-c4ncccn4)cc3)CC2)C1,normalised indicator fluorescence,[1]; [2],1.11
same,normalised indicator fluorescence,[1]; [3],1.26
CCCC(C(=O)OCCN(CC)CC)(c1ccccc1)c1ccccc1 [Proadifen hydrochloride],normalised indicator fluorescence,[1]; [2],1.28
same,normalised indicator fluorescence,[1]; [3],1.04
N#Cc1c(NC(=O)c2cccc3ccccc23)sc2c1CCCC2,normalised indicator fluorescence,[1]; [2],1.03
same,normalised indicator fluorescence,[1]; [3],1.1
CC1=CC(=O)c2c(O)cccc2C1=O [Plumbagin],normalised indicator fluorescence,[1]; [2],1.22
same,normalised indicator fluorescence,[1]; [3],1.02
same,normalised indicator fluorescence,hsa-mir-191 loop; [2],1.02
same,normalised indicator fluorescence,hsa-mir-191 loop; [3],1.01
same,normalised indicator fluorescence,hsa-mir-21 loop; [2],0.979
same,normalised indicator fluorescence,hsa-mir-21 loop; [3],0.979
same,normalised indicator fluorescence,hsa-mir-221 loop; [2],1.02
same,normalised indicator fluorescence,hsa-mir-221 loop; [3],1.05
same,normalised indicator fluorescence,hsa-mir-374a loop; [2],1.17
same,normalised indicator fluorescence,hsa-mir-374a loop; [3],1.15
same,normalised indicator fluorescence,hsa-mir-6850 loop; [2],0.922
same,normalised indicator fluorescence,hsa-mir-6850 loop; [3],1.01
Cn1cc(-c2ccc3c(c2)CCN3C(=O)Cc2cccc(C(F)(F)F)c2)c2c(N)ncnc21,normalised indicator fluorescence,[1]; [2],1.35
same,normalised indicator fluorescence,[1]; [3],1.24
COc1ccc2c(c[n+](C)c3c4cc5c(cc4ccc23)OCO5)c1OC [Chelerythrine chloride],normalised indicator fluorescence,[1]; [2],1.46
same,normalised indicator fluorescence,[1]; [3],0.807
same,normalised indicator fluorescence,hsa-mir-191 loop; [2],0.626
same,normalised indicator fluorescence,hsa-mir-191 loop; [3],0.656
same,normalised indicator fluorescence,hsa-mir-21 loop; [2],0.586
same,normalised indicator fluorescence,hsa-mir-21 loop; [3],0.724
same,normalised indicator fluorescence,hsa-mir-221 loop; [2],0.568
same,normalised indicator fluorescence,hsa-mir-221 loop; [3],0.592
same,normalised indicator fluorescence,hsa-mir-374a loop; [2],1.01
same,normalised indicator fluorescence,hsa-mir-374a loop; [3],1.02
same,normalised indicator fluorescence,hsa-mir-6850 loop; [2],0.335
same,normalised indicator fluorescence,hsa-mir-6850 loop; [3],0.494
COc1ccc(-c2coc3cc(O)ccc3c2=O)cc1O [Calycosin],normalised indicator fluorescence,[1]; [2],1.4
same,normalised indicator fluorescence,[1]; [3],1.09
NC(=O)c1ccc(N(C(N)=O)c2c(F)cccc2F)nc1-c1ccc(F)cc1F,normalised indicator fluorescence,[1]; [2],1.28
same,normalised indicator fluorescence,[1]; [3],1.21
O=C(O)/C=C/c1ccc(Cn2ccnc2)cc1 [Ozagrel hydrochloride],normalised indicator fluorescence,[1]; [2],1.1
same,normalised indicator fluorescence,[1]; [3],1.09
[I-].[K+] [Potassium iodide],normalised indicator fluorescence,[1]; [2],1.21
same,normalised indicator fluorescence,[1]; [3],1.29
O=c1cc(-c2ccc(O)cc2)oc2cc(O)cc(O)c12 [Apigenin],normalised indicator fluorescence,[1]; [2],1.22
same,normalised indicator fluorescence,[1]; [3],1.27
NNC(=O)c1ccncc1 [Isoniazid],normalised indicator fluorescence,[1]; [2],1.12
same,normalised indicator fluorescence,[1]; [3],1.13
CC1=NN(c2ccccc2)C(=O)C1 [Edaravone],normalised indicator fluorescence,[1]; [2],1.13
same,normalised indicator fluorescence,[1]; [3],1.32
Cc1c(C)c2c(c(C)c1O)CCC(C)(C(=O)O)O2 (configuration not stated) [Trolox],normalised indicator fluorescence,[1]; [2],1.24
same,normalised indicator fluorescence,[1]; [3],1.07
C[C@H](CCC(=O)NCCS(=O)(=O)O)[C@H]1CC[C@H]2[C@@H]3[C@@H](O)C[C@@H]4C[C@H](O)CC[C@]4(C)[C@H]3CC[C@]12C [Tauroursodeoxycholic Acid],normalised indicator fluorescence,[1]; [2],1.21
same,normalised indicator fluorescence,[1]; [3],1.52
Cc1oncc1C(=O)Nc1ccc(C(F)(F)F)cc1 [Leflunomide],normalised indicator fluorescence,[1]; [2],1.07
same,normalised indicator fluorescence,[1]; [3],1.12
Cc1cccc(CC(=O)N2CCc3c2ccc(-c2cn(C)c4ncnc(N)c24)c3F)n1,normalised indicator fluorescence,[1]; [2],1.06
same,normalised indicator fluorescence,[1]; [3],1.05
CC1=C[C@]2(O)O[C@@]3(CC2=C(C)C)[C@@H](C)CC[C@@H]13 [Curcumenol],normalised indicator fluorescence,[1]; [2],1.11
same,normalised indicator fluorescence,[1]; [3],1.05
CNC(=O)c1ccc(C)c(-n2c(C)cc(OCc3ccc(F)cc3F)c(Br)c2=O)c1,normalised indicator fluorescence,[1]; [2],1.01
same,normalised indicator fluorescence,[1]; [3],1.07
Oc1cc(O)c2c(c1)O[C@H](c1ccc(O)c(O)c1)[C@@H](O)C2 [Cianidanol],normalised indicator fluorescence,[1]; [2],1.39
same,normalised indicator fluorescence,[1]; [3],1.17
